Results published in PubChem BioAssay (NCATS).
Where “and” joins values, the source holds several entries; their conditions need not be identical. Identical values can stand only once. Results filed as inconclusive are left out. Calls of active or inactive are those of the source. Unless noted, calls follow the shape of the dose curve; as a rule, active = well fitted curve in either direction with a large enough effect (not every such curve was filed as active); inconclusive = small, poorly fitted or top-dose-only effect, or another doubt; inactive = flat fitted curve, though single readings scatter.

Legend:
[1] = AP1 Signaling Pathway (AID 357); conditions: ME-180 AP-1-bla reporter, EGF-induced, beta-lactamase ratio, 5 h; series mostly up to 17.2 µM;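 also: ME-180 reporter cells stimulated with EGF at its EC50 level; % is scaled to controls: 0 for no effect and ±100 for the full control effect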
In short: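 AP-1-bla ME-180 cells, Opti-MEM + 0.5% dialyzed FBS, plated overnight 37 °C. Cpd titration + EC50 EGF, 5 h 37 °C. CCF4 2.5 h RT; ex 405, em 460/530 ratio → %activity, AC50.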

[2] = molecular target: Cytochrome P450 1A2 (Homo sapiens) (UniProt P05177); assay: p450-cyp1a2 (AID 410; calls by dose curve; also: potency is read from the fitted curve at half-maximal effect;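 as to activity change, negative = inhibition: -100% = full effect of reference inhibitor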); conditions: recombinant CYP1A2, luciferin-ME demethylation, luminescence; series mostly up to 25.6 µM
Chain of Cytochrome P450 1A2 (Homo sapiens) (P05177 whole entry, looked up): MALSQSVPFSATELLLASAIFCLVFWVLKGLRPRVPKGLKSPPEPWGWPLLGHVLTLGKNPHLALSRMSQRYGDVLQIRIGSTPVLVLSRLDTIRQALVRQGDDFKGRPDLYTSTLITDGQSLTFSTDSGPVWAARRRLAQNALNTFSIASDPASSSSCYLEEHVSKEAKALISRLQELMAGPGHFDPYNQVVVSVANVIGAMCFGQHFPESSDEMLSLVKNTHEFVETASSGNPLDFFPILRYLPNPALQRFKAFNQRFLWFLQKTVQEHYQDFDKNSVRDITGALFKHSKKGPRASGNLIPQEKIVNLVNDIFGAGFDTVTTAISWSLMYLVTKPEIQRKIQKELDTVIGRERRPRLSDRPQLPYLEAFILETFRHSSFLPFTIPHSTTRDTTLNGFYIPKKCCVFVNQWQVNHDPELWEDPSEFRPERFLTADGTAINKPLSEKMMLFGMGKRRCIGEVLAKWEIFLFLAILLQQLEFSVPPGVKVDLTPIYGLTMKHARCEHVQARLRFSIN
In short: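 20nM CYP1A2, 100uM Luciferin-ME (=Km), 100mM KPO4; cpd 10 min RT; +NADPH regen, 60 min RT; stop/detect 20 min; luminescence. Normalized to furafylline 57 uM = full inhibition.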

[3] = molecular target: Mitogen-activated protein kinase 10 (Mus musculus) (UniProt Q61831); assay: JNK3 AlphaScreen Assay (AID 530); conditions: JNK3 lysate, c-Jun phosphorylation; series mostly up to 57.1 µM;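 also: kinase came from lysate of stimulated human HepG2 cells; signal reports phosphorylation of biotinylated GST-cJun 1-79 at Ser73 with 10 µM ATP; % is scaled to controls: 0 for no effect and ±100 for the full control effect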
In short: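 Kinase buffer: 20 mM Tris-HCl pH 7.6, 10 mM MgCl2, 1 mM DTT, 0.1 mM Na3VO4, 0.01% Tween-20; ATP 10 uM. Substrate biotin-GST-cJun(1-79), enzyme from activated HepG2 lysates. Detection by Ser73 phospho-antibody AlphaScreen.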

[4] = molecular target: 3',5'-cyclic-AMP phosphodiesterase 4B (Homo sapiens) (UniProt Q07343); assay: qHTS Assay for Inhibitors of PDE-IV (AID 607; active = well fitted activation curve with a large enough effect in the main read-out, with a control signal flat, not every such curve was filed as active; also: % of control where 0% means no effect); conditions: HEK293 ACTOne CNG channel cells, membrane potential fluorescence; series mostly up to 22.9 µM
Chain of 3',5'-cyclic-AMP phosphodiesterase 4B (Homo sapiens) (Q07343 whole entry, looked up): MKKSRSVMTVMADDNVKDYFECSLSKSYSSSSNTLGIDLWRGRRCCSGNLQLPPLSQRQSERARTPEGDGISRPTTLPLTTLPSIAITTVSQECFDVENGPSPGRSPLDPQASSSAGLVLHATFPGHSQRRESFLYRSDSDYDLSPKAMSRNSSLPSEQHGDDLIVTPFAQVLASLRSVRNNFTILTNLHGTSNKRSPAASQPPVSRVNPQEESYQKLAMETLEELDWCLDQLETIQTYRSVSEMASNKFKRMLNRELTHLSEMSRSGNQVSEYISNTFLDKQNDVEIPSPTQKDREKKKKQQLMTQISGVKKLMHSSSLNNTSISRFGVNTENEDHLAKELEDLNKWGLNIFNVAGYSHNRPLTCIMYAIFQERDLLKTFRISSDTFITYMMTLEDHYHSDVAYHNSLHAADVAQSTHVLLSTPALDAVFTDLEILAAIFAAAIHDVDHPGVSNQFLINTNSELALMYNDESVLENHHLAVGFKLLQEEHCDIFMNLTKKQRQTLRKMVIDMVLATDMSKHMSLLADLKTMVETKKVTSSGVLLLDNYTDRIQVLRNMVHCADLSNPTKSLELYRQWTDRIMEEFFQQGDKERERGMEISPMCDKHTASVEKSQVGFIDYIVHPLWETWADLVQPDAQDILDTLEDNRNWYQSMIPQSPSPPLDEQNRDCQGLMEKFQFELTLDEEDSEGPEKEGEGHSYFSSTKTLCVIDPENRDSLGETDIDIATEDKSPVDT
In short: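 Cell-based read-out of cAMP via a modified cyclic nucleotide-gated channel and membrane potential dye (535/590 nm) in HEK293 cells expressing PDE4 endogenously. Compounds tested up to 22.9 uM final; 100 uM RO 20-1724 reference.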

[5] = Cell Viability - BJ (AID 421; calls by dose curve;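 also: potency is read from the fitted curve at half-maximal effect; cells exposed to compound for 40 hours at 37 °C before readout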); conditions: BJ fibroblast viability, qHTS
In short: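 Cytotoxicity as drop in intracellular ATP (CellTiter-Glo, 20 min RT) after 40 hr compound exposure of BJ fibroblasts at 37 °C. Titrations scaled between DMSO and 100 uM tamoxifen, Hill-fitted for AC50.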

[6] = Cell Viability - Jurkat (AID 426;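 active = dose-dependent loss of cell ATP signal giving a full or clear fitted curve, ranked by lower potency value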;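 also: potency is read from the fitted curve at half-maximal effect; cells exposed to compound for 40 hours at 37 °C before ATP read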); conditions: qHTS
In short: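 Luminescent ATP read-out (CellTiter-Glo, 20 min at room temperature) after 40 hr compound exposure at 37 °C of Jurkat E6-1 cells, 5000/well. Decreased ATP taken as cytotoxicity; AC50 from standard Hill equation.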

[7] = Cell Viability - Hek293 (AID 427;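 active = compounds whose dose-response curve shows a full or clear partial loss of cell viability, called from curve shape rather than a numeric limit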;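 also: potency is read from the fitted curve at half-maximal effect; cells exposed to compound for 40 hours at 37 °C before reading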); conditions: qHTS
In short: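 Luminescent ATP content (CellTiter-Glo, 20 min at room temperature) was measured after a 40 hr, 37 °C compound exposure of HEK293 cells. AC50 values came from Hill-equation fits of qHTS concentration-response data normalized to DMSO and 100 uM tamoxifen.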

[8] = Cell Viability - HepG2 (AID 433; calls by dose curve;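 also: potency is read from the fitted curve at half-maximal effect; potency for ATP loss meaning cytotoxicity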); conditions: qHTS
In short: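 Read-out is luciferase-based quantitation of cellular ATP as a measure of viable HepG2 cells after 40 h treatment at 37 °C. Signal decrease is scaled between DMSO-only and 100 uM tamoxifen controls, with AC50 fitted by the Hill equation.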

[9] = Cell Viability - MRC5 (AID 434; calls by dose curve;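 also: potency is read from the fitted curve at half-maximal effect; cells exposed to compound for 40 hours at 37 °C; potency reflects cytotoxicity seen as loss of intracellular ATP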); conditions: MRC5 lung fibroblast viability, qHTS
In short: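 AC50 values come from Hill-equation fits of intracellular ATP loss, measured by CellTiter-Glo luminescence. Normal lung fibroblasts (MRC5) had 40 hr compound treatment at 37 C, normalized between DMSO and 100 uM tamoxifen.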

[10] = Cell Viability - SK-N-SH (AID 435; calls by dose curve; also: potency is read from the fitted curve at half-maximal effect); conditions: SK-N-SH neuroblastoma cell viability qHTS
In short: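 Luminescent ATP signal served as the viability read-out after 40 hours of compound treatment of human neuroblastoma SK-N-SH cells. Concentration-response data, scaled between DMSO and 100 uM tamoxifen, gave AC50 values by standard Hill modeling.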

[11] = NFAT Signaling Pathway (AID 444); conditions: Jurkat NFAT-bla M1, carbachol, beta-lactamase ratio, 5 h;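 also: carbachol stimulus at about its EC50 of 1 µM final; % is scaled to controls: 0 for no effect and ±100 for the full control effect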
In short: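 Read-out: CCF4 FRET ratio (460 nm/530 nm) after 1 h RT dye loading, used for %activity and AC50 from titration series. Cells: Jurkat NFAT-β-lactamase/M1 line, treated with compound plus 1 uM carbachol for 5 h, 37 °C.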

[12] = Stat Signaling Pathway (AID 446); conditions: ME-180 (cervical carcinoma) SIE beta-lactamase reporter, IL-6 stimulated, 5 h; series mostly up to 17.2 µM;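 also: ME-180 cervical cancer cells given 40 pM IL-6 alongside compound; SIE-controlled beta-lactamase reporter measured as 460/530 nm FRET emission ratio; % is scaled to controls: 0 for no effect and ±100 for the full control effect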
In short: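 FRET read-out (405 nm excitation, 460/530 nm emission) of a beta-lactamase reporter under a STAT-inducible element in ME-180 cervical carcinoma cells. Cells with compound receive 40 pM IL-6 for 5 h. Values are normalised to AC90 stimulation and AC90 JAK-inhibitor controls.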

[13] = Cell Viability - N2a (AID 540; active = well fitted curve in the direction sought with a large enough effect; an effect the other way counts as inactive or inconclusive;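 also: plate controls were DMSO alone for no effect and tamoxifen control for full effect; nearly all actives have a fitted effect of over 45% in size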); conditions: N2a mouse neuroblastoma cell viability; activity change, negative = cytotoxicity: at 92.2 µM (top of the series)
In short: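 N2a mouse neuroblastoma, 1500 cells/well, 5 hr settle; compound 40 hr, 37 °C; CellTiter-Glo 20 min RT; luminescence; Hill-fit AC50.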

[14] = Cell Viability - NIH 3T3 (AID 541; active = well fitted curve in the direction sought with a large enough effect; an effect the other way counts as inactive or inconclusive;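 also: plate controls were DMSO alone for no effect and tamoxifen positive control for full effect; nearly all actives have a fitted effect of over 25% in size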); conditions: NIH 3T3 cell viability, qHTS; series mostly up to 92.2 µM
In short: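 qHTS format; 40 hr compound exposure, 37 °C; CellTiter-Glo luminescence (cellular ATP) read-out after 20 min at RT. Decrease in ATP = cytotoxicity; AC50 from standard Hill fit.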

[15] = Cell Viability - HUV-EC-C (AID 542; active = well fitted curve in the direction sought with a large enough effect; an effect the other way counts as inactive or inconclusive; also: % is scaled to controls: 0 for no effect and ±100 for the full control effect; nearly all actives have a fitted effect of over 35% in size); conditions: HUV-EC-C endothelial cell viability, qHTS; series mostly up to 92.2 µM
In short: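 Luminescent ATP read-out (CellTiter-Glo, 20 min room temperature) after 40 hr compound treatment of HUV-EC-C cells at 37 °C. Concentration-response data fitted with the standard Hill equation to give AC50; tamoxifen and doxorubicin served as positive controls.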

[16] = Cell Viability - H-4-II-E (AID 543; active = well fitted curve in the direction sought with a large enough effect; an effect the other way counts as inactive or inconclusive; also: % is scaled to controls: 0 for no effect and ±100 for the full control effect; nearly all actives have a fitted effect of over 35% in size); conditions: H-4-II-E rat hepatoma viability; series mostly up to 92.2 µM
In short: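 qHTS, rat hepatoma H-4-II-E, 1500 cells/well; 40 hr compound exposure, 37 °C; CellTiter-Glo ATP luminescence after 20 min RT; AC50 by standard Hill fit.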

[17] = Cell Viability - Mesenchymal (AID 546; active = well fitted curve in the direction sought with a large enough effect; an effect the other way counts as inactive or inconclusive;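 also: cells exposed to compound for 40 hours before reading; 0% = DMSO only and -100% = 100 µM tamoxifen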); conditions: mesenchymal cells viability, qHTS; series mostly up to 91.7 µM
In short: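 CellTiter-Glo luminescence (intracellular ATP, 20 min room temperature) after 40 hr compound exposure at 37 °C of 1000 glomerulus-derived human kidney mesenchymal cells/well; AC50 values obtained by fitting qHTS concentration-response data to the Hill equation.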

[18] = molecular target: Glucocorticoid receptor (Homo sapiens) (UniProt P04150); assay: GR-GFP Redistribution (AID 450;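 active = compounds whose dose series gives a full or clear partial fitted curve of increased nuclear translocation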; also: potency is read from the fitted curve at half-maximal effect); conditions: U2OS GR-GFP nuclear translocation, laser cytometry, 2 h
Chain of Glucocorticoid receptor (Homo sapiens) (P04150 whole entry, looked up, the tested form may be a part): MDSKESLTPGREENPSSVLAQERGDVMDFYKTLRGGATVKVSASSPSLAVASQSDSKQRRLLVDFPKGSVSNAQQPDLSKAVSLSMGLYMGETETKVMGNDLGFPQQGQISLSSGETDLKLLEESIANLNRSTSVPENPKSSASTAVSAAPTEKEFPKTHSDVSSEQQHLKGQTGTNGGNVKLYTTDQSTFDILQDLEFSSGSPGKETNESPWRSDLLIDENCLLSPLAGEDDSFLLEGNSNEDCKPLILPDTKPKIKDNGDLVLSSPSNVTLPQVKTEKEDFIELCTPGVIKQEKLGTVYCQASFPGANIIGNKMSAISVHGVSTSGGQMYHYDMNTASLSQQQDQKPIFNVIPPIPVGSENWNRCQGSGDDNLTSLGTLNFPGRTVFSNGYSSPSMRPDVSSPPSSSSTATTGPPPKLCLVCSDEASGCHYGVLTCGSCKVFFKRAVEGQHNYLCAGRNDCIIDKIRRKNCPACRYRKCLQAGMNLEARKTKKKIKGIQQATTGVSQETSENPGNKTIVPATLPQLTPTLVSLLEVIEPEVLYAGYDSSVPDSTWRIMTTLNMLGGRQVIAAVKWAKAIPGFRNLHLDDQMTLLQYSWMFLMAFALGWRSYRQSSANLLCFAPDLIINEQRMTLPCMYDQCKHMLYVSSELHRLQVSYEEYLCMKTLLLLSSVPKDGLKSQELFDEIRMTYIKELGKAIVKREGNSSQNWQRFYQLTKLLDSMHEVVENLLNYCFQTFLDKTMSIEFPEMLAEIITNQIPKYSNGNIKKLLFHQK

[19] = molecular target: Glucocorticoid receptor (Homo sapiens) (UniProt P04150); assay: GR-EFC Redistribution (AID 451; calls by dose curve; also: potency is read from the fitted curve at half-maximal effect); conditions: CHO-K1 GR-EFC translocation, beta-gal luminescence, 2 h
In short: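 Translocation of GR-ED fusion to nuclear EA restores b-gal, read by luminescence after 1 h room-temperature detection. Engineered CHO-K1 biosensor cells, 1,000/well, exposed 2 h at 37 C to titrations up to 46 uM final.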

[20] = Cell Viability - SH-SY5Y (AID 544; active = well fitted curve in the direction sought with a large enough effect; an effect the other way counts as inactive or inconclusive;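 also: 0% = DMSO alone and -100% = 100 µM tamoxifen; nearly all actives have a fitted effect of over 55% in size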); conditions: SH-SY5Y neuroblastoma cell viability; series mostly up to 92.2 µM
In short: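 SH-SY5Y, 1500 cells/well, 5 hr pre-incubation 37 °C; cpd 40 hr 37 °C; CellTiter-Glo 20 min RT; luminescence (ATP) read. qHTS concentration-response, Hill fit → AC50. Tamoxifen, doxorubicin as positive controls.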

Cc1cc2cc3c(C)cc(=O)oc3c(C)c2o1
active: Potency [2] 1 µM
inactive: outcome [1] | Potency [3] | outcome [4]

CCCc1cc(=O)[nH]c(=S)[nH]1
inactive: outcome [1] | Potency [2] | Potency [5] > 92 µM | Potency [6] > 92 µM | Potency [7] > 92 µM | Potency [8] > 92 µM | Potency [9] > 92 µM | Potency [10] > 92 µM | activity change, negative = inhibition ([11]; at 17.2 µM (top of the series)) -2.4% and 6.45% | outcome [12] | Potency [3] | Potency [13] | Potency [14] | Potency [15] | Potency [16] | Potency [17] | outcome [4]

O=C(CCc1ccc(O)cc1)c1c(O)cc(O)cc1O
inactive: outcome [1] | activity change, negative = inhibition ([11]; at 38 µM (top of the series)) 9.49% | Potency [18] > 46 µM | Potency [19] > 46 µM | Potency [3] | outcome [4]
active: Potency [2] 6.31 µM and 2 µM

CCOc1cc(CC(=O)N[C@@H](CC(C)C)c2ccccc2N2CCCCC2)ccc1C(=O)O
inactive: outcome [1] | Potency [2] | activity change, negative = inhibition ([11]; at 17.2 µM (top of the series)) -1.28% | outcome [12] | Potency [19] > 20.6 µM | Potency [3] | outcome [4]
active: Potency [18] 2.1 µM

NS(=O)(=O)c1cc(C(=O)O)c(NCc2ccco2)cc1Cl
inactive: outcome [1] | Potency [5] > 92 µM | Potency [6] > 92 µM | Potency [7] > 92 µM | Potency [8] > 92 µM | Potency [9] > 92 µM | Potency [10] > 92 µM | activity change, negative = inhibition ([11]; at 17.2 µM (top of the series)) -8.48% | outcome [12] | Potency [3] | Potency [13] | Potency [14] | Potency [15] | Potency [20] | Potency [17] | outcome [4]

COc1ccccc1N1CCN(CCN(C(=O)C2CCCCC2)c2ccccn2)CC1
inactive: outcome [1] | Potency [2] | activity change, negative = inhibition ([11]; at 38 µM (top of the series)) 3.68% | outcome [12] | Potency [18] > 46 µM | Potency [19] > 46 µM | Potency [3] | outcome [4]

Cc1cc(=O)oc2cc(O)ccc12
inactive: outcome [1] | outcome [12] | Potency [3] | outcome [4]
active: Potency [2] 3.98 µM

O=C(O)c1cc(=O)c2c(OCC(O)COc3cccc4oc(C(=O)O)cc(=O)c34)cccc2o1
inactive: outcome [1] | Potency [2] | activity change, negative = inhibition ([11]; at 17.2 µM (top of the series)) -1.1% and -27.1% | outcome [12] | Potency [3] | outcome [4]

Nc1nc(OCc2ccccc2)c2[nH]cnc2n1
inactive: outcome [1] | activity change, negative = inhibition ([11]; at 38 µM (top of the series)) -5.61% | outcome [12] | Potency [18] > 46 µM | Potency [19] > 46 µM | outcome [4]
active: Potency [2] 1 µM

c1ccc2[nH]c(-c3cscn3)nc2c1
active: Potency [2] 0.126 µM
inactive: outcome [1] | Potency [5] > 92 µM | Potency [7] > 92 µM | Potency [8] > 92 µM | Potency [9] > 92 µM | Potency [10] > 92 µM | activity change, negative = inhibition ([11]; at 17.2 µM (top of the series)) -19.5% and -28.1% | outcome [12] | Potency [18] > 20.6 µM | Potency [19] > 20.6 µM | Potency [3] | Potency [15] | Potency [16] | Potency [20] | Potency [17] | outcome [4]

CC(=O)Nc1ccc(O)cc1
inactive: outcome [1] | Potency [2] | Potency [5] > 92 µM | Potency [6] > 92 µM | Potency [7] > 92 µM | Potency [8] > 92 µM | Potency [9] > 92 µM | Potency [10] > 92 µM | outcome [12] | Potency [3] | Potency [13] | Potency [14] | Potency [15] | Potency [16] | Potency [20] | Potency [17]

O=C(O)c1cccnc1Nc1cccc(C(F)(F)F)c1
active: Potency [2] 10 µM and 5.01 µM
inactive: outcome [1] | activity change, negative = inhibition ([11]; at 17.2 µM (top of the series)) -16.9% and -24.7% | activity change, negative = inhibition ([11]; at 38 µM (top of the series)) 5.69% | outcome [12] | Potency [18] > 46 µM and > 20.6 µM | Potency [19] > 46 µM and > 20.6 µM | Potency [3] | outcome [4]
